According to PubChem BioAssay AID1159580 (chemical genetic matrix, 2015):
Among all 5,500 compounds or so, about 2,000 (36%) were called active. Inconclusive results (about 18%) are left out. The list shows a part of the results. Values without a mark were called inactive. Cut-off read from the data, not from the text of the source: active = normalized growth mostly below about 0.91 (no sharp cut-off); inconclusive = no clear call, values can overlap the other calls; inactive = mostly above about 0.92.

Test: chemical genetic growth profiling, strain panel (AID 1159580);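 note: tested at 20 µM; growth read once vehicle control cultures reached saturation at 30 °C; 1 = growth at the plate median or of vehicle wells; lower values mean less growth of the strain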
Details: S. cerevisiae deletion strains, growth OD
[1] = locus YAR019C, strain CDC15, stronger effect = lower value
[2] = locus YBL105C, strain PKC1, stronger effect = lower value
[3] = locus YBR135W, strain CKS1, stronger effect = lower value
[4] = locus YBR136W, strain MEC1, stronger effect = lower value
[5] = locus YBR160W, strain CDC28, stronger effect = lower value
[6] = locus YDL017W, strain CDC7, stronger effect = lower value
[7] = locus YDL028C, strain MPS1, stronger effect = lower value
[8] = locus YDL101C, strain DUN1, stronger effect = lower value
[9] = locus YDL108W, strain KIN28, stronger effect = lower value
[10] = locus YDL132W, strain cdc53, stronger effect = lower value
[11] = locus YDL214C, strain PRR2, stronger effect = lower value
[12] = locus YDR052C, strain DBF4, stronger effect = lower value
[13] = locus YDR054C, strain cdc34, stronger effect = lower value
[14] = locus YDR226W, strain ADK1, stronger effect = lower value
[15] = locus YDR477W, strain SNF1, stronger effect = lower value
[16] = locus YER123W, strain YCK3, stronger effect = lower value
[17] = locus YER133W, strain GLC7, stronger effect = lower value
[18] = locus YFL009W, strain cdc4, stronger effect = lower value
[19] = locus YFL029C, strain CAK1, stronger effect = lower value
[20] = locus YFR003C, strain YPI1, stronger effect = lower value
[21] = locus YFR019W, strain FAB1, stronger effect = lower value
[22] = locus YFR028C, strain CDC14, stronger effect = lower value
[23] = locus YGR040W, strain KSS1, stronger effect = lower value
[24] = locus YGR052W, strain FMP48, stronger effect = lower value
[25] = locus YGR092W, strain DBF2, stronger effect = lower value
[26] = locus YHR030C, strain SLT2, stronger effect = lower value
[27] = locus YHR079C, strain IRE1, stronger effect = lower value
[28] = locus YHR082C, strain KSP1, stronger effect = lower value
[29] = locus YHR205W, strain SCH9, stronger effect = lower value
[30] = locus YIL147C, strain SLN1, stronger effect = lower value
[31] = locus YJL095W, strain BCK1, stronger effect = lower value
[32] = locus YJL128C, strain PBS2, stronger effect = lower value
[33] = locus YJL157C, strain FAR1, stronger effect = lower value
[34] = locus YJR016C, strain ILV3, stronger effect = lower value
[35] = locus YJR066W, strain TOR1 (second series), stronger effect = lower value
[36] = locus YJR066W, strain TOR1, stronger effect = lower value
[37] = locus YKL048C, strain ELM1, stronger effect = lower value
[38] = locus YKL067W, strain YNK1, stronger effect = lower value
[39] = locus YKL101W, strain HSL1, stronger effect = lower value
[40] = locus YKL193C, strain SDS22, stronger effect = lower value
[41] = locus YKL203C, strain TOR2, stronger effect = lower value
[42] = locus YLR113W, strain HOG1, stronger effect = lower value
[43] = locus YLR133W, strain CKI1, stronger effect = lower value
[44] = locus YLR403W, strain SFP1, stronger effect = lower value
[45] = locus YML070W, strain DAK1, stronger effect = lower value
[46] = locus YMR001C, strain CDC5, stronger effect = lower value
[47] = locus YMR205C, strain PFK2 (second series), stronger effect = lower value
[48] = locus YMR277W, strain FCP1, stronger effect = lower value
[49] = locus YNL006W, strain LST8, stronger effect = lower value
[50] = locus YNL020C, strain ARK1, stronger effect = lower value
[51] = locus YNL161W, strain CBK1, stronger effect = lower value
[52] = locus YNL183C, strain NPR1, stronger effect = lower value
[53] = locus YNL207W, strain RIO2, stronger effect = lower value
[54] = locus YNL222W, strain SSU72, stronger effect = lower value
[55] = locus YNL307C, strain MCK1 (second series), stronger effect = lower value
[56] = locus YOL078W, strain AVO1, stronger effect = lower value
[57] = locus YOL136C, strain PFK27, stronger effect = lower value
[58] = locus YOR061W, strain CKA2, stronger effect = lower value
[59] = locus YOR119C, strain RIO1, stronger effect = lower value
[60] = locus YOR231W, strain MKK1, stronger effect = lower value
[61] = locus YOR329C, strain SCD5, stronger effect = lower value
[62] = locus YPL031C, strain PHO85, stronger effect = lower value
[63] = locus YPL153C, strain RAD53, stronger effect = lower value
[64] = locus YPL204W, strain HRR25, stronger effect = lower value
[65] = locus YPL209C, strain IPL1, stronger effect = lower value
[66] = locus YPL256C, strain CLN2, stronger effect = lower value
[67] = locus YPR025C, strain CCL1, stronger effect = lower value
[68] = locus YPR106W, strain ISR1, stronger effect = lower value
[69] = locus YPR111W, strain DBF20, stronger effect = lower value
[70] = strain NNK1, stronger effect = lower value
[71] = strain TSCII, stronger effect = lower value

CC(C)(C)CN/C(C#N)=C(/C#N)NCc1cccc(Cl)c1
normalized growth [1]: 0.993
normalized growth [2]: 0.991
normalized growth [3]: 0.98
normalized growth [4]: 0.991
normalized growth [5]: 0.991
normalized growth [6]: 0.994
normalized growth [7]: 0.993
normalized growth [8]: 0.982
normalized growth [9]: 0.997
normalized growth [10]: 0.987
normalized growth [11]: 0.991
normalized growth [12]: 0.996
normalized growth [13]: 0.991
normalized growth [14]: 0.973
normalized growth [15]: 0.988
normalized growth [16]: 0.947
normalized growth [17]: 0.988
normalized growth [18]: 0.988
normalized growth [19]: 0.992
normalized growth [20]: 0.991
normalized growth [21]: 0.99
normalized growth [22]: 0.983
normalized growth [23]: 0.966
normalized growth [24]: 0.947
normalized growth [25]: 0.871
normalized growth [26]: 0.977
normalized growth [27]: 0.995
normalized growth [28]: 1.01
normalized growth [29]: 0.896
normalized growth [30]: 1
normalized growth [31]: 0.883
normalized growth [32]: 0.95
normalized growth [33]: 0.982
normalized growth [34]: 0.987
normalized growth [35]: 0.97
normalized growth [36]: 1
normalized growth [37]: 0.986
normalized growth [38]: 0.977
normalized growth [39]: 0.954
normalized growth [40]: 0.984
normalized growth [41]: 1.04
normalized growth [42]: 0.915
normalized growth [43]: 0.974
normalized growth [44]: 0.941
normalized growth [45]: 0.965
normalized growth [46]: 0.995
normalized growth [47]: 0.973
normalized growth [48]: 0.992
normalized growth [49]: 0.978
normalized growth [50]: 0.974
normalized growth [51]: 0.984
normalized growth [52]: 0.945
normalized growth [53]: 0.98
normalized growth [54]: 0.984
normalized growth [55]: 0.877
normalized growth [56]: 0.981
normalized growth [57]: 0.955
normalized growth [58]: 1
normalized growth [59]: 1.04
normalized growth [60]: 0.931
normalized growth [61]: 0.99
normalized growth [62]: 0.99
normalized growth [63]: 0.988
normalized growth [64]: 0.967
normalized growth [65]: 0.982
normalized growth [66]: 1.08
normalized growth [67]: 0.986
normalized growth [68]: 0.989
normalized growth [69]: 0.964
normalized growth [70]: 0.987
normalized growth [71]: 0.985

CS(=NC(=O)c1cccc(Cl)c1)c1ccc(OC(=O)c2ccc(Cl)cc2)cc1 (stereo not given)
normalized growth [1]: 0.969
normalized growth [2]: 0.966
normalized growth [3]: 0.97
normalized growth [4]: 0.966
normalized growth [5]: 0.967
normalized growth [6]: 0.968
normalized growth [7]: 0.964
normalized growth [8]: 0.972
normalized growth [9]: 0.964
normalized growth [10]: 0.958
normalized growth [11]: 0.958
normalized growth [12]: 0.954
normalized growth [13]: 0.967
normalized growth [14]: 0.966
normalized growth [15]: 0.972
normalized growth [16]: 0.924
normalized growth [17]: 0.95
normalized growth [18]: 0.966
normalized growth [19]: 0.966
normalized growth [20]: 0.968
normalized growth [21]: 0.943
normalized growth [22]: 0.966
normalized growth [23]: 0.96
normalized growth [24]: 0.98
normalized growth [25]: 0.981
normalized growth [26]: 1.08
normalized growth [27]: 1.1
normalized growth [28]: 1.06
normalized growth [29]: 1
normalized growth [30]: 0.958
normalized growth [31]: 0.946
normalized growth [32]: 0.944
normalized growth [33]: 0.949
normalized growth [34]: 0.969
normalized growth [35]: 0.983
normalized growth [36]: 1.05
normalized growth [37]: 0.945
normalized growth [38]: 0.949
normalized growth [39]: 0.935
normalized growth [40]: 0.964
normalized growth [41]: 1.02
normalized growth [42]: 0.876
normalized growth [43]: 0.952
normalized growth [44]: 1
normalized growth [45]: 0.94
normalized growth [46]: 0.964
normalized growth [47]: 0.934
normalized growth [48]: 0.968
normalized growth [49]: 0.979
normalized growth [50]: 0.949
normalized growth [51]: 0.971
normalized growth [52]: 1.01
normalized growth [53]: 0.964
normalized growth [54]: 0.97
normalized growth [55]: 0.982
normalized growth [56]: 0.959
normalized growth [57]: 0.936
normalized growth [58]: 0.926
normalized growth [59]: 1.01
normalized growth [60]: 0.909
normalized growth [61]: 0.969
normalized growth [62]: 0.941
normalized growth [63]: 0.968
normalized growth [64]: 0.952
normalized growth [65]: 0.974
normalized growth [66]: 1.06
normalized growth [67]: 0.968
normalized growth [68]: 0.974
normalized growth [69]: 0.975
normalized growth [70]: 0.972
normalized growth [71]: 0.965

CCOc1ccc(/C=C(\C#N)c2cccc(Cl)c2)cc1
normalized growth (locus YAL013W, strain DEP1, stronger effect = lower value): 0.992
normalized growth (locus YBR229C, strain ROT2, stronger effect = lower value): 0.995
normalized growth (locus YCL061C, strain MRC1, stronger effect = lower value): 1.01
normalized growth [8]: 1.01
normalized growth (locus YDL134C, strain PPH21, stronger effect = lower value): 0.915 (active)
normalized growth (locus YDR150W, strain NUM1, stronger effect = lower value): 0.975
normalized growth (locus YEL061C, strain CIN8, stronger effect = lower value): 0.955
normalized growth (locus YGR078C, strain PAC10, stronger effect = lower value): 0.979
normalized growth [26]: 0.694
normalized growth (locus YHR087W, strain rtc3, stronger effect = lower value): 0.97
normalized growth (locus YJL187C, strain SWE1, stronger effect = lower value): 1.01
normalized growth (locus YJR043C, strain POL32, stronger effect = lower value): 1
normalized growth (locus YJR075W, strain HOC1, stronger effect = lower value): 0.967
normalized growth (locus YLR039C, strain RIC1, stronger effect = lower value): 0.892
normalized growth (locus YLR058C, strain SHM2 (second series), stronger effect = lower value): 0.982
normalized growth (locus YLR085C, strain ARP6, stronger effect = lower value): 0.723 (active)
normalized growth (locus YLR262C, strain YPT6, stronger effect = lower value): 0.952
normalized growth (locus YML094W, strain GIM5, stronger effect = lower value): 0.927
normalized growth (locus YMR219W, strain ESC1, stronger effect = lower value): 0.99
normalized growth (locus YMR263W, strain SAP30, stronger effect = lower value): 0.987
normalized growth (locus YMR307W, strain GAS1, stronger effect = lower value): 0.645 (active)
normalized growth (locus YNL153C, strain GIM3, stronger effect = lower value): 1.01
normalized growth (locus YNL298W, strain CLA4 (second series), stronger effect = lower value): 0.936
normalized growth (locus YNL322C, strain KRE1, stronger effect = lower value): 0.975
normalized growth (locus YNR030W, strain Alg12, stronger effect = lower value): 0.928
normalized growth (locus YPL055C, strain LGE1, stronger effect = lower value): 0.95
normalized growth (locus YPL241C, strain CIN2, stronger effect = lower value): 0.933
normalized growth (locus YPR135W, strain CTF4, stronger effect = lower value): 0.987
